Compound activity (PubChem)
HTT cytoprotect = qHTS Multiplex Assay to Identify Dual Action Probes in a Cell Model of Huntington: Cytoprotection (ATP) | PC12 HTT-Q103 induced, cytoprotection, ATP luminescence, 40 h | Potency, µM (titrated, usually from 56.4 µM), inactives show cytoprotection (ATP increase), usual class: activators | hit rate 0.14% among 230,000 | AID 1471, 2008; also: potency is read from the fitted curve at half-maximal effect; % of control where 0% means no effect; nearly all actives have a fitted effect of over 45% in size
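Compounds added alongside 100 nM tebufenozide, which induces toxic Q103 huntingtin exon 1-GFP in stable PC12 cells; surviving cells quantified by luminescent ATP measurement. Medium: phenol red-free DMEM, 5% equine and 5% calf serum.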
Lamin A splicing = qHTS Assay for Modulators of Lamin A Splicing; HeLa LMNA splicing GFP/RFP minigene ratio, 48 h; Potency, µM (top dose mostly 46.1 µM), inactives show at the top dose ratio change, negative = inhibition, actives largely listed as inhibitors; hit rate 0.01% among 200,000; active = well fitted inhibition curve with a large enough effect in the signal ratio, with a control signal flat, not every such curve was filed as active; inconclusive = small, poorly fitted or top-dose-only effect, or effect the other way, or a change in a side signal; the % refers to the signal ratio; also: potency is read from the fitted curve at half-maximal effect; % is scaled to controls: 0 for no effect and ±100 for the full control effect
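S3 HeLa stable clones carrying a lamin A-EGFP splicing minigene plus DsRed2 were seeded at 600 cells/well in Opti-MEM with 2% FBS, pin-dosed and incubated 48 h at 37°C. Acumen cytometry (488 nm) gave the GFP/RFP total-intensity ratio.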
MBNL1-CUG inh = qHTS Assay for Inhibitors of MBNL1-poly(CUG) RNA binding; Muscleblind-like protein 1 (Homo sapiens), Q9NR56; TR-FRET MBNL1-His/biotin-(CUG)12 binding, 665/545 ratio; Potency, µM (highest dose often 57.5 µM), for inactives: at the top dose activity change, negative = inhibition, hits mostly inhibitors; hit rate 0.036% among 280,000; AID 2675, 2010; active = well fitted inhibition curve with a large enough effect in the signal ratio, with a control signal flat, not every such curve was filed as active; inconclusive = small, poorly fitted or top-dose-only effect, or effect the other way, or a change in a side signal; inactive = no such curve, though single readings can be large or run the other way; the % refers to the signal ratio; also: potency is read from the fitted curve at half-maximal effect; % is scaled to controls: 0 for no effect and ±100 for the full control effect
Target sequence (Q9NR56 whole entry, looked up): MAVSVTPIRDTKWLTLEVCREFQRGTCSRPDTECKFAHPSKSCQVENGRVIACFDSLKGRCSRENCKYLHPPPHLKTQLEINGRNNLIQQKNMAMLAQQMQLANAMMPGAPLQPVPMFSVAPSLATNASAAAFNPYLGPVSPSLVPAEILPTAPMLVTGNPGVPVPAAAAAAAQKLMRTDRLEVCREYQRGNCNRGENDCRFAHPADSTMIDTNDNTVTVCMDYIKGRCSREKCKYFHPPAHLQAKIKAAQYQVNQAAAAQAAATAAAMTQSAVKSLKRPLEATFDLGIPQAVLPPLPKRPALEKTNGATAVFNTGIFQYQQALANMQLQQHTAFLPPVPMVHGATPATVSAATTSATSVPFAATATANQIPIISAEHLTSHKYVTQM
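Compounds (final 92 nM to 58 uM) are added to His-tagged MBNL1 and biotin-(CUG)12, then terbium anti-His antibody and streptavidin-XL665 (5 nM final). After 60 min at room temperature, the 665/545 nm ratio is read.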
CBFb-RUNX1 inh = qHTS Assay for Compounds Blocking the Interaction Between CBF-beta and RUNX1 for the Treatment of Acute Myeloid Leukemia. AID 1477, 2009. Runt-related transcription factor 1 (Homo sapiens) + Core-binding factor subunit beta …. Potency, µM (highest dose often 59.8 µM), inactives show at the top dose activity, negative = inhibition, usual class: inhibitors. AlphaScreen CBFb-His/RUNX1-biotin binding, biochemical. 230,000 tested, under 10 active; also: % of control where 0% means no effect
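Proteins preincubated together for 20 min at RT before compound addition; 15 min later, nickel and streptavidin beads were added and left 90 min prior to AlphaScreen measurement.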
HttQ103 aggreg = qHTS Multiplex Assay to Identify Dual Action Probes in a Cell Model of Huntington: Aggregate Formation (GFP); PC12 HttQ103-GFP aggregates, Acumen cytometry, 40 h; Potency, µM (top dose mostly 46.1 µM), inactives show top-dose activity change, negative = inhibition, actives largely listed as inhibitors; hit rate 1.1% among 220,000; AID 1688, 2009; also: potency is read from the fitted curve at half-maximal effect; % is scaled to controls: 0 for no effect and ±100 for the full control effect; nearly all actives have a fitted effect of over 60% in size
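Compounds (qHTS titration) were added to PC12 cells expressing an ecdysone-driven HTT exon 1 Q103–GFP fusion after induction with 100 nM tebufenozide. Aggregate formation was measured as GFP objects in cell lysates.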
NPSR antag = qHTS Assay for Antagonists of the Neuropeptide S Receptor: cAMP Signal Transduction; CHO-NPSR cells, cAMP TR-FRET, antagonist mode; Q6W5P4; Potency, µM (top dose mostly 38.3 µM), for the others: at the highest dose activity change, negative = inhibition, actives largely listed as inhibitors; AID 1461, 2008; hit rate 1% among 220,000; also: potency is read from the fitted curve at half-maximal effect; % is scaled to controls: 0 for no effect and ±100 for the full control effect; nearly all actives have a fitted effect of over 50% in size
Target sequence (Q6W5P4 whole entry, looked up): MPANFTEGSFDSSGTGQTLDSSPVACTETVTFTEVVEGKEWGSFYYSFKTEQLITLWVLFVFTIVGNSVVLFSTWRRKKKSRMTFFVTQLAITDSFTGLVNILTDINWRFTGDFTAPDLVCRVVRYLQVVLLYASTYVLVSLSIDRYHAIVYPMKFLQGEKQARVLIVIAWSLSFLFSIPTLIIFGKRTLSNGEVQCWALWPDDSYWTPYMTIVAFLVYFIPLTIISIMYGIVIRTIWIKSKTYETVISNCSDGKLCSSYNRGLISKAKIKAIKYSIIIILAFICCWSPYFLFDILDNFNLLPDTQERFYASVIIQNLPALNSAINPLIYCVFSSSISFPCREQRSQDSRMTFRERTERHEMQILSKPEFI
Active calls of the source: *; ? = inconclusive; nt = no result given; [ ] = another dose, or the depositor's remark. Shown are actives, neighbours in structure and some others; about 1.1% of the full set was active somewhere. Unless noted, calls follow the shape of the dose curve; as a rule, active = well fitted curve in the direction sought with a large enough effect; inconclusive = small, poorly fitted or top-dose-only effect, or another doubt; inactive = no such curve, though single readings can be large; an effect the other way counts as inactive or inconclusive.

SMILES	HTT cytoprotect	Lamin A splicing	MBNL1-CUG inh	CBFb-RUNX1 inh	HttQ103 aggreg	NPSR antag
O=C(CCl)N1N=C(c2ccco2)CC1c1cccs1 (configuration not stated)	37%[10 µM]	?	15%	-12%	11µM*	-18%[46.1 µM]
CC1=C(C)/C(=N\OS(=O)(=O)c2ccccc2)C=CC1=O	-118%	?	5%	3%	?	5µM*
O=C(O)CN(c1ccc(F)cc1)S(=O)(=O)c1ccc2c(c1)OCCO2	3.2µM*	1%	4%	-4%	nt	8%[46.1 µM]
OC1(c2cccc(C(F)(F)F)c2)CCN(c2ncnc3c2[nH]c2ccc(F)cc23)CC1	-136%	?	-6%	0%	?	13µM*
C=CCn1c(NC(=O)c2ccccc2Cl)c(C#N)c2nc3ccccc3nc21	-45%	?	?	21%	16µM*	4%[46.1 µM]
N#C/C(=C\c1ccc(N2CCOCC2)o1)c1ccccc1	8%	?	16%	?	?	?
CCN1C(=O)CS/C1=N\S(=O)(=O)c1ccc(Cl)cc1	-15%[10 µM]	?	-1%	15%	15%	2%
COc1cc(OC)c(NC(=O)C(C)n2c(=O)cc(-c3ccccc3)c3c(C)nn(C)c32)cc1Cl (configuration not stated)	nt	4%[46 µM]	nt	nt	nt	nt
COc1ccc(-n2ncc(Cl)c(Cl)c2=O)cc1	nt	nt	?	15%	4µM*	-27%
O=C(c1cccc(S(=O)(=O)N2CCCCC2)c1)N1CCCCC1	10%[10 µM]	-2%	-5%	2%	-16%	-8%[46.1 µM]
CCN1c2ccccc2N(C)C1(C)c1ccccc1 (configuration not stated)	16%[10 µM]	?	?	-27%	13µM*	-9%
O=S(=O)(Nc1cccc2cccnc12)c1ccc(Br)cc1	nt	nt	nt	16%	nt	nt
Cc1ccc(-c2nn(-c3ccccc3)cc2C=C2C(=O)CC(C)(C)CC2=O)cc1	9%	?	-3%	11%	11%	-5%[46.1 µM]
O=C(NCCc1ccc(F)cc1)NC12CC3CC(CC(C3)C1)C2	nt	nt	-2%	nt	nt	nt
Nc1ncnc2c1nc(Sc1ccc(Cl)cc1)n2[C@@H]1O[C@H]2COP(=O)(O)O[C@@H]2[C@H]1O	-17%[1.9 µM]	nt	nt	nt	nt	nt
CCOC(=O)[C@H](CCc1ccccc1)N[C@@H](C)C(=O)N1[C@H](C(=O)O)C[C@H]2CCC[C@@H]21	3.2µM*	11%	nt	-5%[21.7 µM]	4%	nt
C#CCn1cc(/C=N/Nc2nc3ccccc3[nH]2)c2ccccc21	10%[10 µM]	?	-7%	9%	0%	13µM*
COc1ccc2[nH]cc(CCNc3ncncc3-c3c(C)noc3C)c2c1	?	-13%	nt	nt	nt	nt
CNC(=O)c1nnsc1S(=O)c1ccc(Cl)cc1 (configuration not stated)	-142%	-1%[9.22 µM]	-4%	-7%	14µM*	-45%
CCOC(=O)c1ccc(-c2c(C(=O)OCC)oc3cc(O)c(CC)cc3c2=O)o1	-29%[0.074 µM]	-1%	17%	9%	5.6µM*	?
Cc1cc(C)cc(NC(=O)Cn2c(SCc3cc(C)ccc3C)nc3ccncc32)c1	nt	8%	135%	-2%[2.36 µM]	-12%	-21%
Cc1ccc(C2CC(c3cccs3)=NN2C(=O)c2ccc(Br)o2)cc1 (configuration not stated)	-83%[10 µM]	6%	40%	10%	?	10µM*
Cn1c(N)c(C(=O)COC(=O)c2ccc(Cl)nc2)c(=O)n(C)c1=O	3.2µM*	?	-1%	-2%	-7%	4%
CCOC(=O)N1CCN(c2ncnc3c2[nH]c2ccc(F)cc23)CC1	-49%	?	-9%	7%	7.1µM*	-20%[46.1 µM]
Cc1ccc(CNC(=O)CCCN2C(=O)CCn3nc(-c4cn(C)c5ccccc45)cc32)cc1	nt	-10%[46 µM]	nt	nt	nt	nt
SMILES	HTT cytoprotect	Lamin A splicing	MBNL1-CUG inh	CBFb-RUNX1 inh	HttQ103 aggreg	NPSR antag
Clc1cc(Cl)c(OCC#CI)cc1Cl	-97%	nt	nt	nt	-92%	nt
O=C(OCc1cccc(F)c1)c1ccc2c(c1)-c1ccccc1C2=O	-13%	-1%	-14%	3%	9%	-21%[46.1 µM]
Cc1ccc2[nH]c3c(=O)n(CC(=O)N4CCCC(C)C4)ncc3c2c1 (configuration not stated)	nt	8%[46 µM]	nt	nt	nt	nt
COc1cccc(N2CCN(C(=O)C3Cc4ccccc4N3C(C)=O)CC2)c1 (configuration not stated)	nt	-4%[46 µM]	nt	nt	nt	nt
CN1c2ccccc2N(C)C1(C)c1ccccc1	-19%[10 µM]	?	nt	-7%	-14%	-8%
O=C(CSc1nc(C2CC2)nc2ccccc12)N1c2ccccc2Sc2ccc(C(F)(F)F)cc21	17%[10 µM]	5%	3%	9%	10%	7.9µM*
Cc1cn([C@H]2C=C[C@H](CO)O2)c(=O)[nH]c1=O	1%[1.9 µM]	nt	nt	nt	nt	nt
CSCC[C@H](NC(=O)[C@H](CCC(N)=O)NC(=O)[C@H](CCCCN)NC(=O)[C@H](CCCNC(=N)N)NC(=O)[C@H](Cc1ccc(O)cc1)NC(=O)[C@H](CCCNC(=N)N)NC(=O)[C@H](CO)NC(=O)[C@H](Cc1ccc(O)cc1)NC(=O)[C@H](CO)NC(=O)[C@H](CC(=O)O)NC(=O)[C@@H](NC(=O)[C@@H](N)Cc1ccccc1)[C@@H](C)O)C(=O)N[C@@H](C)C(=O)N[C@H](C(=O)N[C@@H](CCCCN)C(=O)N[C@@H](CCCCN)C(=O)N[C@@H](Cc1ccc(O)cc1)C(=O)N[C@@H](CC(C)C)C(=O)N[C@@H](C)C(=O)N[C@@H](C)C(=O)N[C@H](C(=O)N[C@@H](CC(C)C)C(=O)NCC(=O)N[C@@H](CCCCN)C(=O)N[C@@H](CCCNC(=N)N)C(=O)N[C@@H](Cc1ccc(O)cc1)C(=O)N[C@@H](CCCCN)C(=O)N[C@@H](CCC(N)=O)C(=O)N[C@@H](CCCNC(=N)N)C(=O)N[C@H](C(=O)N[C@@H](CCCCN)C(=O)N[C@@H](CC(N)=O)C(=O)N[C@@H](CCCCN)C(N)=O)C(C)C)C(C)C)C(C)C	nt	nt	nt	16%	nt	nt
O=C(Nc1nc2ccccc2s1)c1ccc(OCC2CCCO2)cc1 (configuration not stated)	-5%[10 µM]	?	-8%	4%	32µM*	-19%[46.1 µM]
CC1(C)N=C(N)N=C(N)N1c1cccc(OCc2cccc(N)c2)c1	-6%[10 µM]	nt	nt	nt	nt	nt
COc1ccc(S(=O)(=O)n2nc(C)c(S(=O)(=O)N3CCC(C)CC3)c2C)cc1C	nt	6%[46 µM]	nt	nt	nt	nt
COc1ccc(OC)c(CNC(=O)Nc2cn(CC(C)C)c(=O)c3ccccc23)c1	nt	7%[46 µM]	nt	nt	nt	nt
CCOC(=O)C1(CCOc2ccccc2)CCN(Cc2ccncc2)CC1	4%[10 µM]	nt	-7%	1%	10%[9.22 µM]	2%
